In ChEMBL document CHEMBL3988442, “University of Dundee, Small-Polar-MMV Screening Library” (2021):
For some of these results: Entries with a potency or affinity are not part of this list.

Tests used:
Set-up in all cases: scale not given: direction of the effect not stated beside the values
[1] = target: Protein translocase subunit SecA (Escherichia coli (strain K12)) (UniProt P10408); assay: Assay to Identify E. coli SecA ATPase Inhibitors; type: functional; conditions: 30 µM
[2] = target: T1, Ubiquitin-activating enzyme e1, putative (Leishmania donovani (strain BPK282A1)) (UniProt E9BSI1); assay: Leishmania donovani Ubiquitin Activating Enzyme (LdE1); type: functional; conditions: 30 µM
T1 sequence (whole entry): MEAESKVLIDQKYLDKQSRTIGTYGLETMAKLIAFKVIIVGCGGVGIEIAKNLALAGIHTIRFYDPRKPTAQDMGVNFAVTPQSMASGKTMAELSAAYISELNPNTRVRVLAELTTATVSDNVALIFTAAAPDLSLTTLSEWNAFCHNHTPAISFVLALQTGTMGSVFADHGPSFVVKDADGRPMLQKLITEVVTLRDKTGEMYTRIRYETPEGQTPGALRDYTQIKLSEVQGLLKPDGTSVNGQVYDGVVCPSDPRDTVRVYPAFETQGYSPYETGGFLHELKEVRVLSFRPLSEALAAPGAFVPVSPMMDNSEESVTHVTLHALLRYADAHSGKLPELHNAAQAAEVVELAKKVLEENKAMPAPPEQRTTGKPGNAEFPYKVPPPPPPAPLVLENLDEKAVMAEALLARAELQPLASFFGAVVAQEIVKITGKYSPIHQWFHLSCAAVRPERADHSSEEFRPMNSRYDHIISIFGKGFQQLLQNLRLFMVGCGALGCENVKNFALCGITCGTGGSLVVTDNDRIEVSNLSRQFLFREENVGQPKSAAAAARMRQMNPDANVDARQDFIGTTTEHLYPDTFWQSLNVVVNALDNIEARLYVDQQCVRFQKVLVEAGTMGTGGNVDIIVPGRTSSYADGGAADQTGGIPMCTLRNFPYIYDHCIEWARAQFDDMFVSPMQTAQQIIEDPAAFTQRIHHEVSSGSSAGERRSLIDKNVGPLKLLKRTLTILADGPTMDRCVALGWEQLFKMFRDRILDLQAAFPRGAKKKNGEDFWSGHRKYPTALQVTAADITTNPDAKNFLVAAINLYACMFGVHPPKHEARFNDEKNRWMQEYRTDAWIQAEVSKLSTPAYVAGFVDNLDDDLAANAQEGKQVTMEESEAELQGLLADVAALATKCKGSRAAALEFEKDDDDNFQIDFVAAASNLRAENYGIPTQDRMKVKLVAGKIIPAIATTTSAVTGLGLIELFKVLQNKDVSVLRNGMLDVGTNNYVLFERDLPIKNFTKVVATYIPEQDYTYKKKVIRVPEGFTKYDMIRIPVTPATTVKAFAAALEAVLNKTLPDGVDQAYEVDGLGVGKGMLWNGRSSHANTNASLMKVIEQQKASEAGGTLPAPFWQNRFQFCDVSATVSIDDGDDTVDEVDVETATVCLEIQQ

[3] = target: AMP-activated protein kinase, AMPK (Homo sapiens) (UniProt P54646+O43741+P54619+Q9UGJ0+Q9Y478+Q13131+Q9UGI9); assay: AMP-dependent Kinase enzyme assay. An in vitro enzyme assay that detects ADP turnover that is directly proportional to AMPK activity. This uses naive AMPK that is activated during the assay with MK-8722; type: functional; conditions: 30 µM
[4] = target: Sialic acid-binding Ig-like lectin 9 (Homo sapiens) (UniProt Q9Y336); assay: Hs-Siglec9 ALPHAscreen SOP 20170721; conditions: 10 µM
Trypanosoma cruzi = assay: Trypanosoma cruzi phosphomannomutase and mannose-1-phosphate guanylyltransferase assay; type: functional; conditions: 10 µM
[5] = target: T2, Arginase-2, mitochondrial (Homo sapiens) (UniProt P78540); assay: in vitro enzyme assay to detect the production of urea directly proportional to the activity of Arginase II; type: functional; conditions: 33.3 µM; also: in the data most compounds retested in dose-response had high values
T2 sequence (whole entry): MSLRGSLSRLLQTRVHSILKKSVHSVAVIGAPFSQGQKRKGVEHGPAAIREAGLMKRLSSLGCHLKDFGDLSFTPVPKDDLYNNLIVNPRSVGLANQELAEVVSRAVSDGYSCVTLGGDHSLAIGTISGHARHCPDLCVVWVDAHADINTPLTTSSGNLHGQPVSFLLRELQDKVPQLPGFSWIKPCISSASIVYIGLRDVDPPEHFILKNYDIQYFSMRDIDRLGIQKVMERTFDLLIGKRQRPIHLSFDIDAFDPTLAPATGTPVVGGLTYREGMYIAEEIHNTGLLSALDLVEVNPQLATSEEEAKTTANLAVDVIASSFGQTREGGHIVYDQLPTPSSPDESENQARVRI

[6] = target: T3, Proteasome subunit beta (Trypanosoma cruzi) (UniProt O96673); assay: Trypanosoma cruzi proteasome chymotrypsin-like activity (TcProtChymo) assay.; also: in the data most compounds retested in dose-response had high values; type: functional; conditions: 9.37 µM
T3 sequence (whole entry): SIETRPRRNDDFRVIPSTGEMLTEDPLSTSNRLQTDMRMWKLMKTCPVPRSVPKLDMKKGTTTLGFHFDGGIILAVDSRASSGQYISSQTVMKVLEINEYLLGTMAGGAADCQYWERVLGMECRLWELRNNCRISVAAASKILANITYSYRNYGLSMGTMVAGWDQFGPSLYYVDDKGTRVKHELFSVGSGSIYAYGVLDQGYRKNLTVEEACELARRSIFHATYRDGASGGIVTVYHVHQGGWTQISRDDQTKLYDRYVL

Homo sapiens = species on record: Homo sapiens; assay: To identify inhibition of the IFN signalling (Jak-Stat) pathway via expression of an eGFP reporter gene under the control of an IFN-stimulated response element (ISRE) containing MxA promoter.; type: functional; conditions: 30 µM
[7] = target: T4, Tyrosyl-tRNA synthetase, putative (Trypanosoma cruzi (strain CL Brener)) (UniProt Q4DSP6); assay: Trypanosoma cruzi tyrosyl tRNA synthetase (TcYRS) _High Tyrosine SOP; type: functional; conditions: 30 µM; also: in the data most compounds retested in dose-response had high values
T4 sequence (whole entry): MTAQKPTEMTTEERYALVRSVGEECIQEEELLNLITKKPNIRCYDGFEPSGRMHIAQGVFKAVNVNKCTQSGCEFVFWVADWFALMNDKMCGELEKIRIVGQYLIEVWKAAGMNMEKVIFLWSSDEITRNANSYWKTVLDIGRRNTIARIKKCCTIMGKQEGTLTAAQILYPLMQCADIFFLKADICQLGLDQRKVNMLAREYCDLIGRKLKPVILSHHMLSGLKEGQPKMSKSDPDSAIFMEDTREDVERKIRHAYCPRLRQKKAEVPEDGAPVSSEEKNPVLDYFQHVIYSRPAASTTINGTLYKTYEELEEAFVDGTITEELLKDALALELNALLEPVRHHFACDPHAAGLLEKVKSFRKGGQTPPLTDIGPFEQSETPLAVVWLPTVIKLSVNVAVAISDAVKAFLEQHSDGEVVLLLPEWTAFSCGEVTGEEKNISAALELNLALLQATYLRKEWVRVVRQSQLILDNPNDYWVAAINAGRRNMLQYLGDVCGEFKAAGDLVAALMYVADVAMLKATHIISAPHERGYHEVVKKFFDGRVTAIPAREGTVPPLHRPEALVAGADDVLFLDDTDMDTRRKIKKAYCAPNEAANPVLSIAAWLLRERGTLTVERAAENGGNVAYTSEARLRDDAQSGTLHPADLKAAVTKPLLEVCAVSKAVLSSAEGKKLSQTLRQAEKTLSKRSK

[8] = target: T4, Tyrosyl-tRNA synthetase, putative (Trypanosoma cruzi (strain CL Brener)); assay: Trypanosoma cruzi tyrosyl tRNA synthetase (TcYRS) SOP; type: functional; conditions: 30 µM
[9] = target: Chromo domain-containing protein 1 (Saccharomyces cerevisiae (strain ATCC 204508 / S288c) (Baker's yeast)) (UniProt P32657); assay: ScCHD-1 Enzyme Inhibition Assay; type: functional; conditions: 30 µM; also: in the data most compounds retested in dose-response had high values
Sequence of Chromo domain-containing protein 1 (Saccharomyces cerevisiae (strain ATCC 204508 / S288c) (Baker's yeast)) (P32657 whole entry, the tested form may be a part): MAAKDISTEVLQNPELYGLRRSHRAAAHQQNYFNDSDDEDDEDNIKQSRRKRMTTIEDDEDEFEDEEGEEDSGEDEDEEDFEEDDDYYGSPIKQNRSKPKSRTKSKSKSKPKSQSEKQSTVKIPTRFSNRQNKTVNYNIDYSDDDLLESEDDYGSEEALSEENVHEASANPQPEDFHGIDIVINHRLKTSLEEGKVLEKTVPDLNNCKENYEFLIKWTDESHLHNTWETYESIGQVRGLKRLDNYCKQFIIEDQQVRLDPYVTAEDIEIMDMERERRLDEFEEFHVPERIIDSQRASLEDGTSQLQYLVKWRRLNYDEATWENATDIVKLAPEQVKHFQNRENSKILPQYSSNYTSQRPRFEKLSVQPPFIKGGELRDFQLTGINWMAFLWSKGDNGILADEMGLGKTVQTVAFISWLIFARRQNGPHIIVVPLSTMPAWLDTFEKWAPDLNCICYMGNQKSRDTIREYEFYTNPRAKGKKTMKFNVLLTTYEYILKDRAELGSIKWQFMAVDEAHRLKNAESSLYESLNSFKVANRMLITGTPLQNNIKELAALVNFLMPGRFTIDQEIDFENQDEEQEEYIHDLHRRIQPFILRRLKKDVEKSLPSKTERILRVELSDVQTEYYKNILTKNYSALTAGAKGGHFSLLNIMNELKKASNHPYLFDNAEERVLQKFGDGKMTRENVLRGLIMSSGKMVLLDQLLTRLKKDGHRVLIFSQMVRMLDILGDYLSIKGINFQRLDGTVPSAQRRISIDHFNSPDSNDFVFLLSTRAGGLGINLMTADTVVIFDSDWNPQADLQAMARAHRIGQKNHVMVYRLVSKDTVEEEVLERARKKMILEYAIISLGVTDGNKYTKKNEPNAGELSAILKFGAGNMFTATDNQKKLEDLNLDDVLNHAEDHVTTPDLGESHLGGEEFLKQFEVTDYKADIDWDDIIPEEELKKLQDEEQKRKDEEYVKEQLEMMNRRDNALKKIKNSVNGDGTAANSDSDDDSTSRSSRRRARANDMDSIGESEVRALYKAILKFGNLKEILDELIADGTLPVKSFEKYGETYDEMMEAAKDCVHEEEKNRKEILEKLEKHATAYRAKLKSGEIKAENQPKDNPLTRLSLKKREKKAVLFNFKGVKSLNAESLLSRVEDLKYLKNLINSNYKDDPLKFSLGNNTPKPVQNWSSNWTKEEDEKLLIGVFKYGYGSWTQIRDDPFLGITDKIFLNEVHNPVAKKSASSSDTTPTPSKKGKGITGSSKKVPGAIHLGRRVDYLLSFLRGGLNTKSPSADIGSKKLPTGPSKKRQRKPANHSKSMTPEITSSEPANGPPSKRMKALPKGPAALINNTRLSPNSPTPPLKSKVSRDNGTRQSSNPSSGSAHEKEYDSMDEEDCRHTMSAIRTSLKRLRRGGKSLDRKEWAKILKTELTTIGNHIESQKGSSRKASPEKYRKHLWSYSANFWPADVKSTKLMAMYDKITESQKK

Sequence of Protein translocase subunit SecA (Escherichia coli (strain K12)) (P10408 whole entry): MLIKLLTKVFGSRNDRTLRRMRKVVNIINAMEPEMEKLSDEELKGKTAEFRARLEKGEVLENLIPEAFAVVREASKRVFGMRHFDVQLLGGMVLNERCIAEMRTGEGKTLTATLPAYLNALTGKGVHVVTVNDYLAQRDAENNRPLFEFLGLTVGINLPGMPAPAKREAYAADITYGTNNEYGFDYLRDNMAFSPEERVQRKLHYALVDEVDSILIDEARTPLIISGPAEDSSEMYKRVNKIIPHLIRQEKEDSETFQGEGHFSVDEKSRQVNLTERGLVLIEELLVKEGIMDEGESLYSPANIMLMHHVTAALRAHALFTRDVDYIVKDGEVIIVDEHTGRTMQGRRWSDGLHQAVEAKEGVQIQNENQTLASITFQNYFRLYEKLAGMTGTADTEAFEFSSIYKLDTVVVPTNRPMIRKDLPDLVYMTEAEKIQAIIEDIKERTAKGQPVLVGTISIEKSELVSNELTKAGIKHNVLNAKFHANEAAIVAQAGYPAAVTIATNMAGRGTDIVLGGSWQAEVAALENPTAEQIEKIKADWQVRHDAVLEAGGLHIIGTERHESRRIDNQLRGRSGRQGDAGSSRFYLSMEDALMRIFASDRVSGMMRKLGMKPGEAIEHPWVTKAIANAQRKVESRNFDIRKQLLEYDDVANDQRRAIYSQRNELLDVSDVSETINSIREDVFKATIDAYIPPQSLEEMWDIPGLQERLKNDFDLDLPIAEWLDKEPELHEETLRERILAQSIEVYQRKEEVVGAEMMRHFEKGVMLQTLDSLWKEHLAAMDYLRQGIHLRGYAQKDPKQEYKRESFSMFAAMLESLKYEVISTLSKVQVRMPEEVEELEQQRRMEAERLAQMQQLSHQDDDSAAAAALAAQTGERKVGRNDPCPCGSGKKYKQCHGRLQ
Sequence of Sialic acid-binding Ig-like lectin 9 (Homo sapiens) (Q9Y336 whole entry): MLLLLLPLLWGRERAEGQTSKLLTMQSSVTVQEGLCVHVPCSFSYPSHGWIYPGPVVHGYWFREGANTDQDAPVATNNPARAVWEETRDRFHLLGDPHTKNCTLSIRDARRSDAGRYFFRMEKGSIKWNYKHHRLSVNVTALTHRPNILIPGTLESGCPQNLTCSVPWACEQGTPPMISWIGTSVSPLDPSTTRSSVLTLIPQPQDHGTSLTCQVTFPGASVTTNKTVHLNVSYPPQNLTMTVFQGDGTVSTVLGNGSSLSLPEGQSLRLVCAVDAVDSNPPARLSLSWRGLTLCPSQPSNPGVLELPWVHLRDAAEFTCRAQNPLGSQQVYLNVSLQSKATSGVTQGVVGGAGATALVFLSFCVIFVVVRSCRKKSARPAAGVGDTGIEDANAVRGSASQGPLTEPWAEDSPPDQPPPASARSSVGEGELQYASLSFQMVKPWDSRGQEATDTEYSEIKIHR

Row | Compound | Percent Effect [1] | Percent Effect [2] | Percent Effect [3] | Percent Effect [4] | Percent Effect (Trypanosoma cruzi) | Percent Effect [5] | Percent Effect [6] | Percent Effect (Homo sapiens) | Percent Effect [7] | Percent Effect [8] | Percent Effect [9]
1 | Cc1nn(C)c(C)c1C1CCCN1Cc1cccc(C(N)=O)c1 (stereo not given) | 2.51% | 0% | -3.2% | 12.2% | -4.63% | 3.04% | 9.26% | 8.29% | 2.46% | -1.27% | 0.624%
2 | COC(=O)c1cccc(NC(=O)CN2CCN(S(C)(=O)=O)CC2)c1 | -1.95% | 16.2% | 0.0395% | 18.7% | 2.64% | 25.6% | 15.4% | 0.655% | 4.3% | 16.1% | -4.76%
3 | Cc1ccc(-c2nnc(CN3CCOC(Cn4cccn4)C3)o2)cc1 (stereo not given) | -4.11% | 10.1% | -1.13% | 4.66% | 0.661% | 3.42% | 7.45% | 4.27% | 2.46% | 11.4% | -5.6%
4 | Cc1noc(C)c1CN1CCN(CC2CC2)c2ncccc2C1 | -0.988% | 5.33% | -0.194% | -3.6% | -5.71% | 3.5% | 4.49% | 23% | 4.25% | 8.97% | -3.22%
5 | Cc1cc(C(=O)N2CC[C@@H]3CN(S(C)(=O)=O)CCO[C@@H]3C2)c(C)o1 | -2.68% | 13.5% | 1.13% | -7.58% | -3.62% | 2.87% | 25.6% | -7.91% | 4.32% | 15.4% | -2.64%
6 | Cn1cc(C[C@H]2[C@H](N3CCOCC3)CCN2C(=O)c2ccco2)cn1 | -7.84% | 5.33% | 7.06% | -0.822% | -7.09% | -0.699% | 7.49% | 21.2% | 2.13% | 6.41% | -4.64%
7 | Cc1nc(N2CCN(C(=O)C(C)(C)C)CC2)cc(-n2cnc(C)c2C)n1 | -3.24% | 10.4% | 2.15% | 6.33% | 6.2% | -44.1% | 22.3% | 4.66% | 3.23% | 8.64% | -4.66%
8 | CN(C)C(C(=O)N1CCCC1)c1ccccc1F (stereo not given) | -2.84% | 1.39% | 3.5% | -3.25% | -5.54% | 5.3% | 4.74% | -1.68% | 3.16% | 2.56% | -0.0422%
9 | Cn1cccc1C(=O)NCc1cnc2n1CCN(C(=O)N1CCCC1)C2 | -5.97% | 16% | -1.93% | 4.39% | 6.18% | -45% | 7.86% | 3.79% | 2.08% | 12.5% | -6.82%
10 | CC(C)c1cc(NC(=O)CN2CCc3cncnc3C2)on1 | -5.41% | 10.4% | -22.4% | 3.99% | 1.31% | -5.34% | 4.39% | -5.17% | 16.5% | 21.9% | -6.84%
11 | Cc1nc(N2CCCCC2)ncc1C(=O)N1CC(C)(C)[C@@](C)(O)C1 | -4.9% | 0% | -4.56% | 7.93% | -2.05% | 4.22% | -6.09% | 7.42% | 8.6% | 6.17% | -1.76%
12 | O=S(=O)(C1CC1)N1CCO[C@H]2[C@H](OCC3CCCC3)CC[C@@H]21 | -4.67% | 0% | 1.22% | -1.17% | 4.83% | -45.7% | 2.05% | -5.99% | 0% | 5% | -4.13%
13 | CN(Cc1nccn1CC(F)(F)F)C(=O)c1ccc(F)cc1F | -4.89% | 5.26% | 5.36% | 6.23% | -5.16% | -5.92% | 12.8% | -12.9% | 6.38% | 7.79% | 3.79%
14 | COc1cccc(C(=O)NS(=O)(=O)c2cccc(C#N)c2)c1OC | -5.72% | 10.8% | -6.64% | 1.98% | 1.58% | 2.4% | -0.539% | 0.367% | 1.98% | 13.4% | 3.98%
15 | Cc1sc(NC(=O)CN(C)S(C)(=O)=O)c(C#N)c1C | -2.06% | 7.79% | 7.85% | -2.17% | -6.8% | -29% | 13.4% | 2.12% | 5.29% | 8.97% | -6.9%
16 | Cc1ccc(N(CC(=O)c2ccc(Br)cc2)C2=NCCCCC2)cc1 | -1.45% | -55.3% | 5.34% | 3.76% | 5.55% | -11.8% | 11% | 17.9% | 4.25% | -2.6% | -1.8%
17 | N#CCCN(C(=O)CN1CCCC1C1CCCCC1)c1ccccc1 (stereo not given) | -2.43% | 0% | -4.92% | 3.65% | -1.56% | 2.5% | 15.1% | 17.1% | 12.9% | 8.54% | 0.924%
18 | Cc1nc(N2CCN(C(=O)C3CC3)CC2)c2c(n1)c(C)nn2C | -1.08% | 6.67% | 0.162% | 0.614% | 3.73% | -4.75% | 10.2% | 18.7% | 6.35% | 12.8% | -11.8%
19 | CCC(=O)N1CCC2(CC1)c1nc[nH]c1CCN2S(C)(=O)=O | -5.57% | 12.5% | -6.81% | 9.02% | 4.18% | 23% | 11.8% | 13.6% | 5.26% | 10.3% | -5.69%
20 | N#Cc1ccccc1OCCN1CCCC1Cn1cccn1 (stereo not given) | -0.713% | -5.41% | -5.48% | 8.98% | 5.75% | -3.61% | -5.22% | -12.9% | 2.46% | 11.1% | -5.36%
